In the supplement of paper PMC10849652:
About 7,900 targets were measured; listed, in parts, are those with a hit and a random draw of the rest. About 0.6% of all pairs of compound and target were hits.

Assays:
Test in all cases: log2 fold change, soluble protein after heating vs DMSO (PISA); higher = thermal stabilisation; K562 cells, 10 uM, 30 min; active = over 0.2 and 3.5 SD of the protein, either way, in both replicates (recomputed)
[1] = compound: COC1=CC=C(C=C1)CN2C=CC3=C2C=C(C=C3)C(=O)NO
Procedure, shortened: (§1)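 K562 cells (2×10^6 cells/mL) were treated with 10 μM compound for 30 min, and aliquots were heated for 3 min over 48°C-58°C. Pooled aliquots were extracted in PBS with 0.5% NP-40 at 4°C, and the supernatant after 21,000xg for 90 min was measured by TMTpro 16plex LC-MS/MS with channel sums equalised. Reported thermal stability, relative to control samples and from duplicates, is a log2 fold change.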

[2] = compound: CON(C)C(=O)N1N=C(c2cc(F)ccc2F)S[C@@]1(CCCN)c1ccccc1 [filanesib]
Procedure, shortened: as §1

[3] = compound: CO[C@H]1C[C@@H]2CC[C@@H](C)[C@@](O)(O2)C(=O)C(=O)N2CCCC[C@H]2C(=O)O[C@H]([C@H](C)C[C@@H]2CC[C@H](n3cnnn3)[C@H](OC)C2)CC(=O)[C@H](C)/C=C(\C)[C@@H](O)[C@@H](OC)C(=O)[C@H](C)C[C@H](C)/C=C/C=C/C=C/1C [zotarolimus]
Procedure, shortened: as §1

[4] = compound: COc1cc(C(=O)O)ccc1NC(=O)[C@@H]1N[C@@H](CC(C)(C)C)[C@](C#N)(c2ccc(Cl)cc2F)[C@H]1c1cccc(Cl)c1F [idasanutlin]
Procedure, shortened: as §1

[5] = compound: COc1cc(Nc2ncc3c(n2)-c2ccc(Cl)cc2C(c2c(F)cccc2OC)=NC3)ccc1C(=O)O [alisertib]
Procedure, shortened: as §1

[6] = compound: COc1cc2nc(-c3cc(F)ccc3O)nc(N[C@@H]3CNC[C@H]3C(C)(C)O)c2cc1OC
Procedure, shortened: as §1

[7] = compound: COc1cc2ncnc(Nc3ccc(F)c(Cl)c3)c2cc1OCCCN1CCOCC1 [gefitinib]
Procedure, shortened: as §1

[8] = compound: COc1cccc2cc(-c3nc([C@H]4CC[C@H](C(=O)O)CC4)n4ncnc(N)c34)[nH]c12
Procedure, shortened: as §1

[9] = compound: CS(=O)(=O)CCNCc1ccc(-c2ccc3ncnc(Nc4ccc(OCc5cccc(F)c5)c(Cl)c4)c3c2)o1 [lapatinib]
Procedure, shortened: as §1

[10] = compound: CS(=O)(=O)N1CCN(Cc2cc3nc(-c4cccc5[nH]ncc45)nc(N4CCOCC4)c3s2)CC1 [pictilisib]
Procedure, shortened: as §1

Measured: log2 fold change

TRAM1 (UniProt Q15629)
Chain of UniProt Q15629 (Q15629 whole entry, looked up): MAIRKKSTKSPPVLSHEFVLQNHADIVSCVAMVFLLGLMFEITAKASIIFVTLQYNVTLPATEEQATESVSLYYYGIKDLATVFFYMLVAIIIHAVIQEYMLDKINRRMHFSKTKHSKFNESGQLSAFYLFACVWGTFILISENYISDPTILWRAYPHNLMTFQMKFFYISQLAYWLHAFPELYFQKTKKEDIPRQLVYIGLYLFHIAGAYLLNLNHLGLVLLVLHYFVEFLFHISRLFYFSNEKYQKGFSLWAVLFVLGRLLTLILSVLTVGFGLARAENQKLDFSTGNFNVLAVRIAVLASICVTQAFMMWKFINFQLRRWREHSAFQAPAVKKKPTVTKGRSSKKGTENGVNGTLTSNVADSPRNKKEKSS
inactive: [1] -0.188 | [2] -0.218 | [3] -0.103 | [4] -0.119 | [5] -0.067 | [6] 0.24 | [7] -0.066 | [8] 0.005 | [9] -0.092 | [10] -0.163

WDR7 (UniProt Q9Y4E6)
inactive: [1] -0.04 | [2] 0.084 | [3] 0.045 | [4] -0.016 | [5] -0.076 | [6] -0.102 | [7] -0.027 | [8] -0.074 | [9] 0.003 | [10] -0.097

TXNIP (UniProt Q9H3M7)
inactive: [1] -0.013 | [2] -0.148 | [3] 0.172 | [4] 0.035 | [5] -0.198 | [6] -0.074 | [7] 0.002 | [8] -0.119 | [9] 0.228 | [10] 0.142

WASHC3 (UniProt Q9Y3C0)
inactive: [1] 0.108 | [2] -0.061 | [3] 0.001 | [4] 0.068 | [5] 0.077 | [6] 0.002 | [7] -0.014 | [8] 0.042 | [9] -0.029 | [10] 0.05

UBAP2L isoform 1 (UniProt Q14157)
inactive: [1] 0.016 | [2] -0.014 | [3] 0.011 | [4] 0.059 | [5] -0.05 | [6] 0.213 | [7] 0.074 | [8] 0.103 | [9] -0.248 | [10] -0.114

VRK2 (UniProt Q86Y07)
inactive: [1] -0.009 | [2] 0.075 | [3] 0 | [4] -0.066 | [5] 0.042 | [6] 0.003 | [7] 0.018 | [8] -0.027 | [9] -0.003 | [10] -0.06

VKORC1 (UniProt Q9BQB6)
inactive: [1] 0.079 | [2] -0.077 | [3] 0.022 | [4] -0.089 | [5] 0.016 | [6] -0.019 | [7] -0.05 | [8] -0.144 | [9] -0.06 | [10] -0.021

VPS41 (UniProt P49754)
Chain of UniProt P49754 (P49754 whole entry, looked up): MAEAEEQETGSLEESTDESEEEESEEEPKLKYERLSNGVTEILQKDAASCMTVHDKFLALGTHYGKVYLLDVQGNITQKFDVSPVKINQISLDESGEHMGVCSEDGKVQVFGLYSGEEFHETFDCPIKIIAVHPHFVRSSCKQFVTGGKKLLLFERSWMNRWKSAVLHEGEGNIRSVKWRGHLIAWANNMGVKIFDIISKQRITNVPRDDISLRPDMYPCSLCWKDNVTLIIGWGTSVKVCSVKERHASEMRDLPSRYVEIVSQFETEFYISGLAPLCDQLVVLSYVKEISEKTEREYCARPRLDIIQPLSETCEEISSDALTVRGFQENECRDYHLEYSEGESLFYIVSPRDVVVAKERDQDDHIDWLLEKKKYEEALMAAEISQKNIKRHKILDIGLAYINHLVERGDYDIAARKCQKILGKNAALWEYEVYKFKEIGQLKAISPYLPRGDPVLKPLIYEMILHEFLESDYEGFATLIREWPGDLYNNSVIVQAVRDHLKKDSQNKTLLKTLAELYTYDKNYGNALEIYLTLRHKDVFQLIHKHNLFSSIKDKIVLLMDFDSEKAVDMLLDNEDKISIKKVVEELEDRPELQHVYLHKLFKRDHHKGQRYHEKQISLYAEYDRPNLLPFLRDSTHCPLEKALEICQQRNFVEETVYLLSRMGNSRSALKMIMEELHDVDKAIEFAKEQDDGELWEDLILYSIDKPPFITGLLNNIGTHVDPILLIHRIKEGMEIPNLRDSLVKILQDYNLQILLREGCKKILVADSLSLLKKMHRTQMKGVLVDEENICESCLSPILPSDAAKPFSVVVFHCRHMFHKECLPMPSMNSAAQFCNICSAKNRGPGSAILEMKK
inactive: [1] 0.004 | [2] -0.085 | [3] 0.015 | [4] -0.068 | [5] 0.038 | [6] -0.032 | [7] -0.002 | [8] -0.063 | [9] 0.008 | [10] -0.028

TSEN2 (UniProt Q8NCE0)
Chain of UniProt Q8NCE0 (Q8NCE0 whole entry, looked up): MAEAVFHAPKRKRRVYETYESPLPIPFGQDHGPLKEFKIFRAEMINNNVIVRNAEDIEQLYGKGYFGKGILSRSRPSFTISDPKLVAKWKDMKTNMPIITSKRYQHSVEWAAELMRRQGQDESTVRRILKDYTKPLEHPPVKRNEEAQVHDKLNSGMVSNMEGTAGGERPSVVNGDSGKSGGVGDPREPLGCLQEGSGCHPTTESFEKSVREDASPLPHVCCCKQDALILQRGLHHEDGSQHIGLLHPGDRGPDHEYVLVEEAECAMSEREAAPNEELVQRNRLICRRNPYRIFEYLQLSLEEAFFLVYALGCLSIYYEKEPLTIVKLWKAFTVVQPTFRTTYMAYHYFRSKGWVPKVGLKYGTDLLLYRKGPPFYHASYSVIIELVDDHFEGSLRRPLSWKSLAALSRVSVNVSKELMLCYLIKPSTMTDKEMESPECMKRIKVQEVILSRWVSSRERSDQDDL
inactive: [1] 0.018 | [2] 0.043 | [3] 0 | [4] -0.065 | [5] -0.075 | [6] 0.077 | [7] 0.028 | [8] 0.114 | [9] -0.015 | [10] 0.013

TMEM63B (UniProt Q5T3F8)
inactive: [1] -0.125 | [2] -0.089 | [3] -0.018 | [4] 0.011 | [5] -0.037 | [6] -0.028 | [7] -0.03 | [8] -0.028 | [9] 0.032 | [10] 0.003

TOM1L1 (UniProt O75674)
inactive: [1] -0.006 | [2] 0.06 | [3] 0.008 | [4] -0.142 | [5] -0.073 | [6] 0.061 | [7] 0.056 | [8] -0.051 | [9] -0.007 | [10] -0.076

TYW1 (UniProt Q9NV66)
inactive: [1] -0.16 | [2] -0.01 | [3] 0.019 | [4] -0.023 | [5] 0 | [6] 0.095 | [7] 0.013 | [8] -0.006 | [9] 0 | [10] -0.147

TMTC3 (UniProt Q6ZXV5)
inactive: [1] -0.092 | [2] 0.01 | [3] 0.006 | [4] -0.03 | [5] 0.105 | [6] -0.085 | [7] -0.007 | [8] -0.041 | [9] 0.053 | [10] 0.032

TMEM9 (UniProt Q9P0T7)
Chain of UniProt Q9P0T7 (Q9P0T7 whole entry, looked up): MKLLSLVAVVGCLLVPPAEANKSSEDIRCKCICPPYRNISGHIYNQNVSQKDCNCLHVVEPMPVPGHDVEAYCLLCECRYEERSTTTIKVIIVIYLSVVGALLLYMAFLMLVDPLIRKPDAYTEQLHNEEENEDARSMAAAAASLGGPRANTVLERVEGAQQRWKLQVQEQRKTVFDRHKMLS
inactive: [1] -0.085 | [2] -0.078 | [3] 0.081 | [4] 0.006 | [5] -0.081 | [6] -0.178 | [7] -0.007 | [8] 0.052 | [9] 0.04 | [10] 0.036

WAPL isoform 3 (UniProt Q7Z5K2)
Chain of UniProt Q7Z5K2 (Q7Z5K2 whole entry, looked up): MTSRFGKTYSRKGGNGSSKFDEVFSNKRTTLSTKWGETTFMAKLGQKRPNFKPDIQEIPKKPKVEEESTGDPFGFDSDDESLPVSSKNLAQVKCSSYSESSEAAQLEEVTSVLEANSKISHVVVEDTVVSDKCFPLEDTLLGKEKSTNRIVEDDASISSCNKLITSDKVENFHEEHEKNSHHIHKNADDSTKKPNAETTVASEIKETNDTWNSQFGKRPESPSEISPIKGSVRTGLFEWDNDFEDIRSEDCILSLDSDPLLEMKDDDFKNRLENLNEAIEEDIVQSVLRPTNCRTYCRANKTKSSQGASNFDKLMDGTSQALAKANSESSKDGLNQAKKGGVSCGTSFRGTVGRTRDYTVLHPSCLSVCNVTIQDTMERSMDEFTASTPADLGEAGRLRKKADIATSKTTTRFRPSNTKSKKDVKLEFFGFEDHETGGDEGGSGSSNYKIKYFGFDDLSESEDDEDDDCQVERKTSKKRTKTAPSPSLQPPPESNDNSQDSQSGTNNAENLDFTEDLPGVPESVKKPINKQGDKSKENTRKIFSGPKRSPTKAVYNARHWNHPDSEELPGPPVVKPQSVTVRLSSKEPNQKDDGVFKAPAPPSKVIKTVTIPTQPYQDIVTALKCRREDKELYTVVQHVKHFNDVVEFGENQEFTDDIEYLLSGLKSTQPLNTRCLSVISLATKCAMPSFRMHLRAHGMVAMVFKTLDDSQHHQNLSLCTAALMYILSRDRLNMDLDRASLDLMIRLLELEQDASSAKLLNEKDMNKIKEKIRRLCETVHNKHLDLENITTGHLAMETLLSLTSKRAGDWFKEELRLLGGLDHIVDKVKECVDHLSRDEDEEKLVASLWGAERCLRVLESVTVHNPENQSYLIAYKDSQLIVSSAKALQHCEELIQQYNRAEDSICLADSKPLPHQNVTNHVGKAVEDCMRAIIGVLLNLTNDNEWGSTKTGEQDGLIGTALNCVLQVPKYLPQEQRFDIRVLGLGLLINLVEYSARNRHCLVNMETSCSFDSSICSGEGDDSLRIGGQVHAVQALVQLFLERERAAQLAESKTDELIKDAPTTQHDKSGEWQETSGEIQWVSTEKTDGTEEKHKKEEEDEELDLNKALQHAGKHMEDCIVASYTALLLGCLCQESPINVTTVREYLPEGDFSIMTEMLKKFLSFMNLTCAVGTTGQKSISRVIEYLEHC
inactive: [1] 0.052 | [2] -0.009 | [3] 0.128 | [4] -0.027 | [5] 0.038 | [6] -0.273 | [7] -0.006 | [8] -0.003 | [9] 0 | [10] 0.027

UTP4 (UniProt Q969X6)
inactive: [1] -0.05 | [2] -0.043 | [3] -0.017 | [4] -0.034 | [5] -0.095 | [6] 0.132 | [7] 0 | [8] 0.029 | [9] -0.006 | [10] 0.035

TRAPPC11 (UniProt Q7Z392)
inactive: [1] 0.015 | [2] -0.018 | [3] 0.024 | [4] -0.039 | [5] -0.052 | [6] -0.03 | [7] -0.012 | [8] -0.019 | [9] -0.014 | [10] 0.042

USP9X (UniProt Q93008)
inactive: [1] -0.02 | [2] -0.017 | [3] 0.018 | [4] -0.096 | [5] -0.02 | [6] 0.029 | [7] -0.007 | [8] -0.008 | [9] -0.027 | [10] -0.033

UFL1 (UniProt O94874)
inactive: [1] 0.029 | [2] -0.022 | [3] 0.025 | [4] -0.108 | [5] -0.074 | [6] 0.212 | [7] 0.003 | [8] -0.071 | [9] -0.017 | [10] 0.016

VTI1B (UniProt Q9UEU0)
inactive: [1] -0.089 | [2] -0.027 | [3] -0.063 | [4] -0.026 | [5] 0.046 | [6] 0 | [7] -0.023 | [8] 0.137 | [9] 0.002 | [10] 0.061

WASHC2C, A0A096LPC5
inactive: [1] -0.072 | [2] 0.057 | [3] -0.062 | [4] 0.146 | [5] -0.042 | [6] 0.305 | [7] 0.018 | [8] 0.098 | [9] -0.141 | [10] 0.048

TRIM28 (UniProt Q13263)
inactive: [1] 0.015 | [2] -0.017 | [3] 0.046 | [4] -0.031 | [5] -0.087 | [6] 0.003 | [7] 0.002 | [8] -0.03 | [9] -0.005 | [10] 0.033

UGGT1 (UniProt Q9NYU2)
inactive: [1] -0.041 | [2] -0.008 | [3] 0.012 | [4] -0.014 | [5] -0.07 | [6] 0.009 | [7] -0.006 | [8] -0.01 | [9] 0.035 | [10] -0.005

XPNPEP3 (UniProt Q9NQH7)
inactive: [1] -0.12 | [2] -0.082 | [3] -0.021 | [4] -0.032 | [5] -0.011 | [6] 0.027 | [7] -0.002 | [8] 0.078 | [9] -0.024 | [10] 0.027

TSFM (UniProt P43897)
Chain of UniProt P43897 (P43897 whole entry, looked up): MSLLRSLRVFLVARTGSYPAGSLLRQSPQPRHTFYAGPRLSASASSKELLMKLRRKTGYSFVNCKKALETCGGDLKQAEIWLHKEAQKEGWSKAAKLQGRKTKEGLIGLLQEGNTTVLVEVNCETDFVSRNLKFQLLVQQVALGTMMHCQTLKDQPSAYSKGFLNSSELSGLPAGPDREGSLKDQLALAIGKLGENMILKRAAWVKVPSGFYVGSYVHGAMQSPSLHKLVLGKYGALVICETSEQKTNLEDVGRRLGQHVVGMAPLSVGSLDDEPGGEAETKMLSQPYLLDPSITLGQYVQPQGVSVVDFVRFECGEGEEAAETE
inactive: [1] 0.152 | [2] -0.146 | [3] 0.042 | [4] 0.039 | [5] 0.047 | [6] 0.12 | [7] 0.117 | [8] -0.002 | [9] -0.006 | [10] 0.066

TMEM87B (UniProt Q96K49)
inactive: [1] -0.064 | [2] -0.046 | [3] -0.108 | [4] -0.05 | [5] -0.133 | [6] -0.002 | [7] 0.063 | [8] 0.036 | [9] 0.026 | [10] 0.055

UGDH (UniProt O60701)
inactive: [1] 0.164 | [2] 0.001 | [3] 0.053 | [4] -0.043 | [5] 0.067 | [6] 0.04 | [7] 0.118 | [8] 0.059 | [9] -0.036 | [10] 0.022

TOP2A isoform 4 (UniProt P11388)
Chain of UniProt P11388 (P11388 whole entry, looked up): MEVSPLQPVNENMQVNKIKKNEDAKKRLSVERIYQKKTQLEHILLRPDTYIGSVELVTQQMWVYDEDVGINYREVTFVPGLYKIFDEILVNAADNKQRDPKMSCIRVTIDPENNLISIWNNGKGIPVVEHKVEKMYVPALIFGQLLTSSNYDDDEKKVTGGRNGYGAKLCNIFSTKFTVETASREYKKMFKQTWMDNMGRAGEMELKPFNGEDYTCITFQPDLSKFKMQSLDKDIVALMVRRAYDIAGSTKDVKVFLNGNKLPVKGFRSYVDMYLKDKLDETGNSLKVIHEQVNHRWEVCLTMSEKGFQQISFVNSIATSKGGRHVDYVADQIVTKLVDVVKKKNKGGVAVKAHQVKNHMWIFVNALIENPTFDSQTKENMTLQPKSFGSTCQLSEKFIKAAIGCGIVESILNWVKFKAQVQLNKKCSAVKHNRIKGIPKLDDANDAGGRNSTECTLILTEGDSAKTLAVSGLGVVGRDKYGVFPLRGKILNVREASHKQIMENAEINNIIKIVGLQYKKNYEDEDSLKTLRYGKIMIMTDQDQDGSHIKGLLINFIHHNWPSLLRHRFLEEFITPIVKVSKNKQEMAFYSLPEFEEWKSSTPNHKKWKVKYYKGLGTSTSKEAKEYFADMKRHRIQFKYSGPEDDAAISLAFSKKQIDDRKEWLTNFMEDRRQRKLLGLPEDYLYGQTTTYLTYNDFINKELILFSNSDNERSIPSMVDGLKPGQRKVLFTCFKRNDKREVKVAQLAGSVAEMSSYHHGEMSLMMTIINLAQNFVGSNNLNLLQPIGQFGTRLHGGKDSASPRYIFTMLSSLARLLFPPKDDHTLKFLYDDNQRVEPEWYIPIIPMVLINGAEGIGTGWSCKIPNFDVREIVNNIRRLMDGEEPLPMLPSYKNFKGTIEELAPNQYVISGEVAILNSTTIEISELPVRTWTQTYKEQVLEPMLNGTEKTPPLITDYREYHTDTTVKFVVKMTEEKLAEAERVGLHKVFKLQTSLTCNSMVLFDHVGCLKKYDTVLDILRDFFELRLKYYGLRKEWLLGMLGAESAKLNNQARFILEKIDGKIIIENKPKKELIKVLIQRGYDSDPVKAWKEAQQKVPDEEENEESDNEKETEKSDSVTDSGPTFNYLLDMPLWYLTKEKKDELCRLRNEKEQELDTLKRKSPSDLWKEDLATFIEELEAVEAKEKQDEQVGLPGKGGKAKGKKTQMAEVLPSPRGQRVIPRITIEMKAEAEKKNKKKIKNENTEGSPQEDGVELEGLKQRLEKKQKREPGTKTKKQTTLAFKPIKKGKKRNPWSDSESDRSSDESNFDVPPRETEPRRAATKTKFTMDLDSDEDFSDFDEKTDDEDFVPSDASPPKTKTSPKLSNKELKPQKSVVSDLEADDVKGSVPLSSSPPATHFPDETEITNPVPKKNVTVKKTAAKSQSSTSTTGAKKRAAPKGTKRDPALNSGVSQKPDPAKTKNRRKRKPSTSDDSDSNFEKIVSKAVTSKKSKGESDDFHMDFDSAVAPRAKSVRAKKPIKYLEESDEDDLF
inactive: [1] 0.052 | [2] 0.486 | [3] 0.079 | [4] 0.24 | [5] -0.144 | [6] -0.029 | [7] -0.042 | [8] -0.4 | [9] 0.13 | [10] -0.071

UBR2 (UniProt Q8IWV8)
inactive: [1] -0.016 | [2] 0.027 | [3] -0.105 | [4] 0.054 | [5] -0.041 | [6] 0.024 | [7] -0.021 | [8] 0.061 | [9] 0.052 | [10] 0.036

VTI1A (UniProt Q96AJ9)
inactive: [1] 0.014 | [2] -0.015 | [3] -0.024 | [4] -0.023 | [5] -0.039 | [6] -0.003 | [7] 0.024 | [8] 0 | [9] 0.021 | [10] -0.022
